Experimental data reported in PubChem BioAssay AID651747 (Johns Hopkins Ion Channel Center, 2012).
The campaign covered roughly 2,400 compounds. About 950 (40%) were called active.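 How the source made its calls: active means thallium flux ratio, averaged over three wells, more than 5 SD below the buffer control mean; inactive means the rest.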 These entries were drawn from the full list.

assay: nonspecific thallium influx blockers, KCNK3-free cells – cell-based, non-induced KCNK3 line, FluxOR thallium, triplicate, counter-screen for KCNK3 inhibitor project, primary screen (AID 651747); conditions: non-induced KCNK3 parental cells, at 10 µM; outcome: FluxOR thallium flux; thallium flux ratio (lower = more inhibition): active compounds read low;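 further: host cells are CHO cells without KCNK3 induction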;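 on thallium flux ratio (lower = more inhibition): ratio is peak minus trough fluorescence over baseline then normalized to buffer controls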

Row | Structure (SMILES) | thallium flux ratio (lower = more inhibition)
1 | Cc1cccc(NC(=O)c2sc3nc4c(c(-c5ccco5)c3c2N)CCC4)c1 | inactive
2 | CSCc1cc(N(C)C)nc(SCc2ccc(Cl)cc2Cl)n1 | 0.15 (active)
3 | COc1cccc(C(=O)NCCSc2ccc(Br)cc2)c1 | inactive
4 | O=C(Nc1ccccc1N1CCCC1)c1ccc2ccccc2c1 | 0.131 (active)
5 | CN(CCC(=O)Nc1cc(S(=O)(=O)N(C)C)ccc1Cl)CC(=O)Nc1ccc(F)cc1 | 0.159 (active)
6 | CC(C)CCNC(=O)C(C)N(C(=O)Cn1nnc(-c2ccc(F)cc2)n1)C1CCCC1 (configuration not stated) | inactive
7 | FC(F)(F)c1cc(-c2ccco2)nc(NCc2ccc(Cl)cc2)n1 | 0.148 (active)
8 | COc1ccccc1NC(=O)CSc1nc2sc(C)c(C)c2c(=O)n1Cc1ccco1 | inactive
9 | Cc1cccc(C(=O)Nc2ccccc2N2CCN(c3ccc(F)cc3)CC2)c1 | 0.151 (active)
10 | CCC(C)(C)n1nnnc1C(c1cccs1)N1CCN(c2nc3ccccc3s2)CC1 (configuration not stated) | 0.156 (active)
11 | COc1ccc(C(C)=O)cc1COc1ccc(Cl)c(C)c1 | 0.158 (active)
12 | Cc1nc2ccccc2cc1OCc1ccc(F)cc1 | inactive
13 | CC(Oc1cccc(NC(=O)c2cccs2)c1)C(=O)c1ccccc1 (configuration not stated) | inactive
14 | COc1cc(Cl)c(S(=O)(=O)N2CCN(Cc3ccc4c(c3)OCO4)CC2)cc1Cl | inactive
15 | COc1cccc(CNc2nc(C(F)(F)F)nc3ccccc23)c1 | 0.111 (active)
16 | COC(=O)C1=C(C)N(C(C)c2ccccc2)C(=O)/C1=C\c1ccco1 (configuration not stated) | 0.158 (active)
17 | CSc1nnc2c(n1)OC(c1ccsc1)N(C(C)=O)c1ccccc1-2 (configuration not stated) | inactive
18 | COCCNc1cc(-c2ccccc2)nc2cc(-c3cccc(F)c3)nn12 | 0.13 (active)
19 | Cc1cccc(N(Cc2ccccc2)C(=O)c2ccccc2F)c1 | inactive

Row | Structure (SMILES) | thallium flux ratio (lower = more inhibition)
20 | Oc1ccc(/C=N/Nc2nc(-c3ccccc3F)nc3ccccc23)c(O)c1 | 0.143 (active)
21 | CCc1cc(C(c2ccccc2OC)N2CCOCC2)c(NC(=O)c2ccccc2)s1 (configuration not stated) | inactive
22 | O=C(N/N=C/c1cccc(OCc2ccccc2)c1)c1ccc(Br)o1 | inactive
23 | FC(F)(F)c1cccc(-c2cc3ccccc3nc2N2CCCC2)c1 | 0.127 (active)
24 | O=C(NCCc1ccccc1)c1ccc2c(c1)N(Cc1ccccc1)CCS2 | 0.16 (active)
25 | Cc1cc(C)c(S(=O)(=O)c2ccccc2)c(OC(=O)c2c(F)cccc2Cl)n1 | inactive
26 | COc1cc(C(=O)Nc2oc(-c3ccccc3)c(-c3ccccc3)c2C#N)cc(OC)c1OC | inactive
27 | COc1ccc(Cl)cc1NC(=O)C(C)N1CCc2ccccc21 (configuration not stated) | inactive
28 | O=C1c2ccccc2C2=Nc3ccccc3SC(c3ccccc3F)C12 (configuration not stated) | 0.125 (active)
29 | Cc1ccc(NC(=S)N2CCCC(c3ccccc3)=N2)cc1 | inactive
30 | FC(F)(F)c1cccc(NC(=S)Nc2cccc(Cl)c2)c1 | 0.128 (active)
31 | COc1cc(/C=C(\C#N)c2nc3ccccc3[nH]2)ccc1O | 0.0933 (active)
32 | Cc1cc(NC(=O)Nc2ccc(Cl)cc2)n(-c2ccccc2)n1 | inactive
33 | O=C(Cn1cc(C(=O)c2cccs2)c2ccccc21)NCc1cccs1 | inactive
34 | O=C(N/N=C/c1sc(N2CCCCC2)nc1-c1cccs1)c1cccnc1 | 0.155 (active)
35 | Cc1cccc2cc(CN(Cc3nnnn3Cc3ccccc3)C3CCCC3)c(=O)[nH]c12 | 0.139 (active)
36 | CCOc1ccc(C2c3[nH]c4ccccc4c3CCN2Cc2cccn2-c2ncccn2)cc1 (configuration not stated) | inactive
37 | COC(=O)c1cc(NC2c3ccccc3C(=O)N2c2ccc(Cl)cn2)cc(C(=O)OC)c1 (configuration not stated) | inactive
38 | CC(NCc1cccs1)C(=O)Nc1cc(Cl)cc(Cl)c1 (configuration not stated) | inactive

Row | Structure (SMILES) | thallium flux ratio (lower = more inhibition)
39 | O=C(Nc1cccc(S(=O)(=O)Nc2ccc(Cl)cc2)c1)c1ccc2c(c1)OCCO2 | 0.136 (active)
40 | Cc1ccc(NC(=O)c2cc([N+](=O)[O-])ccc2Cl)c(O)c1 | inactive
41 | COc1cccc(COc2ccc(N(C)S(=O)(=O)c3ccccc3)cc2)c1 | 0.109 (active)
42 | O=C(CNCCC1=CCCCC1)Nc1ccccc1N1CCCCCC1 | inactive
43 | COc1ccccc1C(c1nnnn1C(C)(C)C)N1CCN(Cc2ccccc2)CC1 (configuration not stated) | inactive
44 | CC(C)c1cc(C(=O)N/N=C/c2ccoc2)c(O)c(C(C)C)c1 | 0.147 (active)
45 | COc1ccc(CCNC(=O)c2ccccc2OCc2ccccc2)cc1 | 0.153 (active)
46 | CC(C(=O)NCC1CCCCC1)N(C)Cc1cccc(Cl)c1 (configuration not stated) | inactive
47 | COc1ccccc1N1CCN(/N=C\C(Br)=C\c2ccccc2)CC1 | inactive
48 | COc1ccc(-c2nc(CCNC(=O)c3ccc(Br)o3)cs2)cc1 | inactive
49 | CCCCCCCCCCOC(=O)Cn1c(COc2cccc(OC)c2)[n+](C)c2ccccc21 | inactive
50 | COc1ccc(Nc2ncnc3sc(-c4ccccc4)cc23)c(OC)c1 | 0.124 (active)
51 | CC(=O)N(C1=C(Cl)C(=O)c2ccccc2C1=O)c1ccc(C(=O)O)cc1 | 0.11 (active)
52 | CCN(CC)CCN(C(=O)c1cc(Cl)sc1Cl)c1nc2cc3c(cc2s1)OCO3 | 0.143 (active)
53 | O=C(CC1NCCc2ccccc21)Nc1cccc(Cl)c1 (configuration not stated) | inactive
54 | Cc1nc(N2CCN(c3ccccn3)CC2)c2c(C)c(C(=O)Nc3ccc(F)cc3)sc2n1 | inactive
55 | O=C(Nn1c(SCc2ccc([N+](=O)[O-])cc2)nc2ccccc2c1=O)c1ccc(F)cc1 | 0.136 (active)
56 | N#Cc1cccc(NC(=O)COC(=O)c2ccccc2C(=O)c2ccc(Cl)c([N+](=O)[O-])c2)c1 | 0.153 (active)
57 | Clc1cccc(-c2nc(NCC3CCCO3)c3ccccc3n2)c1 (configuration not stated) | 0.129 (active)
